Laboratory results as given in the supplement of paper PMC8728848.
The entries come from a sample that favours the strongest signals as a whole.

Assays:
Test in all cases: glycan array binding signal (z-score within array); higher = stronger binding
Conditions in all cases: glycan notation: IUPAC condensed, linker removed
[1] = target: Fuc(a1-2)Gal
Summary of the method: (§1)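 From the Consortium for Functional Glycomics database, 3228 arrays were curated, keeping only those whose protein sequence was available. Binding is given as a within-array Z-score averaged across arrays sharing a protein sequence and across linkers. Negative Z-scores can be read as non-binding.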

[2] = target: Fuc(a1-2)Gal(b1-4)GlcNAc(b1-2)Man(a1-3)[Fuc(a1-2)Gal(b1-4)GlcNAc(b1-2)Man(a1-6)]Man(b1-4)GlcNAc(b1-4)GlcNAc
Summary of the method: as §1

[3] = target: Fuc(a1-2)Gal(b1-4)GlcNAc6S
Summary of the method: as §1

[4] = target: Fuc(a1-2)[GalNAc(a1-3)]Gal
Summary of the method: as §1

[5] = target: Fuc(a1-2)[GalNAc(a1-3)]Gal(b1-3)GalNAc(b1-3)Gal(a1-4)Gal(b1-4)Glc
Summary of the method: as §1

[6] = target: Fuc(a1-2)[GalNAc(a1-3)]Gal(b1-4)GlcNAc(b1-2)Man(a1-3)[Fuc(a1-2)[GalNAc(a1-3)]Gal(b1-4)GlcNAc(b1-2)Man(a1-6)]Man(b1-4)GlcNAc(b1-4)GlcNAc
Summary of the method: as §1

[7] = target: Fuc(a1-3)[Gal(b1-4)]GlcNAc(b1-3)GalNAc
Summary of the method: as §1

[8] = target: Fuc(a1-3)[Gal(b1-4)]GlcNAc(b1-4)Gal(b1-4)[Fuc(a1-3)]GlcNAc(b1-4)Gal(b1-4)[Fuc(a1-3)]GlcNAc
Summary of the method: as §1

[9] = target: Fuc(a1-3)[GalNAc(b1-4)]GlcNAc
Summary of the method: as §1

[10] = target: Fuc(a1-3)[GalNAc(b1-4)]GlcNAc6S
Summary of the method: as §1

[11] = target: Gal(a1-4)Gal(b1-4)GlcNAc(b1-3)Gal(b1-4)Glc
Summary of the method: as §1

[12] = target: Gal(b1-4)GlcNAc(b1-2)Man(a1-6)[Man(a1-3)]Man(b1-4)GlcNAc(b1-4)GlcNAc
Summary of the method: as §1

[13] = target: Gal(b1-4)GlcNAc(b1-3)[Gal(b1-4)GlcNAc(b1-6)]GalNAc
Summary of the method: as §1

[14] = target: Gal(b1-4)GlcNAc(b1-6)Gal(b1-4)GlcNAc(b1-6)GalNAc
Summary of the method: as §1

[15] = target: GalNAc4S6S(b1-4)GlcNAc
Summary of the method: as §1

[16] = target: GalNAc6S(b1-4)GlcNAc
Summary of the method: as §1

[17] = target: GlcNAc(a1-3)Gal(b1-4)GlcNAc
Summary of the method: as §1

[18] = target: GlcNAc(a1-6)Gal(b1-4)GlcNAc
Summary of the method: as §1

[19] = target: GlcNAc(b1-2)Man(a1-3)[GlcNAc(b1-2)Man(a1-6)]Man(b1-4)GlcNAc(b1-4)[Fuc(a1-6)]GlcNAc
Summary of the method: as §1

[20] = target: GlcNAc(b1-3)Gal(b1-4)GlcNAc(b1-2)Man(a1-3)[GlcNAc(b1-3)Gal(b1-4)GlcNAc(b1-2)Man(a1-6)]Man(b1-4)GlcNAc(b1-4)[Fuc(a1-6)]GlcNAc
Summary of the method: as §1

[21] = target: GlcNAc(b1-3)Gal(b1-4)GlcNAc(b1-3)Gal(b1-4)GlcNAc(b1-3)Gal(b1-4)GlcNAc(b1-3)Gal(b1-4)GlcNAc(b1-2)[GlcNAc(b1-3)Gal(b1-4)GlcNAc(b1-3)Gal(b1-4)GlcNAc(b1-3)Gal(b1-4)GlcNAc(b1-3)Gal(b1-4)GlcNAc(b1-6)]Man(a1-6)[GlcNAc(b1-3)Gal(b1-4)GlcNAc(b1-3)Gal(b1-4)GlcNAc(b1-3)Gal(b1-4)GlcNAc(b1-3)Gal(b1-4)GlcNAc(b1-2)Man(a1-3)]Man(b1-4)GlcNAc(b1-4)[Fuc(a1-6)]GlcNAc
Summary of the method: as §1

[22] = target: GlcNAc(b1-3)Gal(b1-4)GlcNAc(b1-6)[GlcNAc(b1-3)]Gal(b1-4)GlcNAc
Summary of the method: as §1

[23] = target: GlcNAc(b1-3)[GlcNAc(b1-6)]GlcNAc(b1-4)GlcNAc
Summary of the method: as §1

[24] = target: GlcNAc(b1-4)GlcNAc
Summary of the method: as §1

[25] = target: Man(a1-2)Man(a1-3)[Man(a1-6)]Man(a1-6)[Man(a1-2)Man(a1-3)]Man(b1-4)GlcNAc(b1-4)GlcNAc
Summary of the method: as §1

[26] = target: Man(a1-2)Man(a1-6)[Man(a1-3)]Man(a1-6)[Man(a1-2)Man(a1-2)Man(a1-3)]Man
Summary of the method: as §1

[27] = target: Man(a1-2)Man(a1-6)[Man(a1-3)]Man(a1-6)[Man(a1-2)Man(a1-2)Man(a1-3)]Man(b1-4)GlcNAc(b1-4)GlcNAc
Summary of the method: as §1

[28] = target: Man(a1-3)[Man(a1-6)]Man
Summary of the method: as §1

[29] = target: Man(a1-3)[Man(a1-6)]Man(a1-6)[Man(a1-2)Man(a1-3)]Man(b1-4)GlcNAc(b1-4)GlcNAc
Summary of the method: as §1

[30] = target: Man(a1-3)[Man(a1-6)]Man(a1-6)[Man(a1-3)]Man
Summary of the method: as §1

[31] = target: Man(a1-3)[Man(a1-6)]Man(a1-6)[Man(a1-3)]Man(b1-4)GlcNAc(b1-4)GlcNAc
Summary of the method: as §1

[32] = target: Man(a1-3)[Man(a1-6)]Man(b1-4)GlcNAc(b1-4)GlcNAc
Summary of the method: as §1

[33] = target: Man(a1-3)[Man(a1-6)]Man(b1-4)GlcNAc(b1-4)[Fuc(a1-6)]GlcNAc
Summary of the method: as §1

[34] = target: Neu5Ac(a2-3)Gal
Summary of the method: as §1

[35] = target: Neu5Ac(a2-3)Gal(b1-3)GalNAc(b1-4)[Neu5Ac(a2-3)]Gal(b1-4)Glc
Summary of the method: as §1

[36] = target: Neu5Ac(a2-3)Gal(b1-3)GlcNAc(b1-6)GalNAc
Summary of the method: as §1

[37] = target: Neu5Ac(a2-3)Gal(b1-4)GlcNAc(b1-2)[Neu5Ac(a2-3)Gal(b1-4)GlcNAc(b1-6)]Man(a1-6)[Neu5Ac(a2-3)Gal(b1-4)GlcNAc(b1-2)Man(a1-3)][GlcNAc(b1-4)]Man(b1-4)GlcNAc(b1-4)GlcNAc
Summary of the method: as §1

[38] = target: Neu5Ac(a2-3)Gal(b1-4)GlcNAc(b1-3)Gal(b1-4)GlcNAc(b1-3)[Neu5Ac(a2-3)Gal(b1-4)GlcNAc(b1-3)Gal(b1-4)GlcNAc(b1-6)]GalNAc
Summary of the method: as §1

[39] = target: Neu5Ac(a2-3)Gal(b1-4)[Fuc(a1-3)]GlcNAc(b1-3)Gal(b1-4)GlcNAc
Summary of the method: as §1

[40] = target: Neu5Ac(a2-3)Gal(b1-4)[Fuc(a1-3)]GlcNAc(b1-6)[Gal(b1-3)]GalNAc
Summary of the method: as §1

[41] = target: Neu5Ac(a2-3)[Neu5Ac(a2-6)]GalNAc
Summary of the method: as §1

[42] = target: Neu5Ac(a2-6)Gal(b1-4)GlcNAc(b1-2)Man(a1-3)[Man(a1-6)]Man(b1-4)GlcNAc(b1-4)GlcNAc
Summary of the method: as §1

[43] = target: Neu5Ac(a2-6)Gal(b1-4)GlcNAc(b1-2)Man(a1-6)[Man(a1-3)]Man(b1-4)GlcNAc(b1-4)GlcNAc
Summary of the method: as §1

[44] = target: Neu5Ac(a2-6)Gal(b1-4)GlcNAc(b1-3)Gal(b1-4)GlcNAc(b1-2)Man(a1-3)[Neu5Ac(a2-6)Gal(b1-4)GlcNAc(b1-3)Gal(b1-4)GlcNAc(b1-2)Man(a1-6)]GalNAc
Summary of the method: as §1

[45] = target: Neu5Ac(a2-6)Gal(b1-4)GlcNAc(b1-3)Gal(b1-4)GlcNAc(b1-3)Gal(b1-4)GlcNAc(b1-2)Man(a1-3)[Neu5Ac(a2-6)Gal(b1-4)GlcNAc(b1-3)Gal(b1-4)GlcNAc(b1-3)Gal(b1-4)GlcNAc(b1-2)Man(a1-6)]GalNAc
Summary of the method: as §1

[46] = target: Neu5Ac(a2-6)GalNAc(b1-4)GlcNAc
Summary of the method: as §1

[47] = target: Neu5Ac(a2-8)Neu5Ac(a2-8)Neu5Ac(a2-3)[Gal(b1-3)GalNAc(b1-4)]Gal(b1-4)Glc
Summary of the method: as §1

[48] = target: Neu5Ac(b2-6)GalNAc
Summary of the method: as §1

B1: HHA (Hippeastrum hybrid) (protein)
chain: MQQDCNLVLYDVDKPIWASNTGGLARDCHLNMQSDGNLVVYAPRNQVIWASNTQGENGNYVCILQKDRNVVIYGTARWATGTNIHGAGIVGVPGSAPQNTTAEMIKLVRKYLITK
- glycan array binding signal (z-score) [1]: -0.215
- glycan array binding signal (z-score) [2]: 0.036
- glycan array binding signal (z-score) [3]: -0.207
- glycan array binding signal (z-score) [4]: -0.21
- glycan array binding signal (z-score) [5]: -0.213
- glycan array binding signal (z-score) [6]: -0.159
- glycan array binding signal (z-score) [7]: -0.17
- glycan array binding signal (z-score) [8]: -0.255
- glycan array binding signal (z-score) [9]: -0.196
- glycan array binding signal (z-score) [10]: -0.214
- glycan array binding signal (z-score) [11]: -0.203
- glycan array binding signal (z-score) [12]: 3.97
- glycan array binding signal (z-score) [13]: -0.247
- glycan array binding signal (z-score) [14]: -0.191
- glycan array binding signal (z-score) [15]: -0.218
- glycan array binding signal (z-score) [16]: -0.209
- glycan array binding signal (z-score) [17]: -0.2
- glycan array binding signal (z-score) [18]: -0.203
- glycan array binding signal (z-score) [19]: -0.168
- glycan array binding signal (z-score) [20]: -0.147
- glycan array binding signal (z-score) [21]: -0.124
- glycan array binding signal (z-score) [22]: -0.185
- glycan array binding signal (z-score) [23]: -0.264
- glycan array binding signal (z-score) [24]: -0.211
- glycan array binding signal (z-score) [25]: 3.35
- glycan array binding signal (z-score) [26]: 2.72
- glycan array binding signal (z-score) [27]: 3.81
- glycan array binding signal (z-score) [28]: 5.62
- glycan array binding signal (z-score) [29]: 5.57
- glycan array binding signal (z-score) [30]: 5.35
- glycan array binding signal (z-score) [31]: 5.15
- glycan array binding signal (z-score) [32]: 8.3
- glycan array binding signal (z-score) [33]: 6.07
- glycan array binding signal (z-score) [34]: -0.214
- glycan array binding signal (z-score) [35]: -0.218
- glycan array binding signal (z-score) [36]: -0.216
- glycan array binding signal (z-score) [37]: -0.221
- glycan array binding signal (z-score) [38]: -0.187
- glycan array binding signal (z-score) [39]: -0.211
- glycan array binding signal (z-score) [40]: -0.179
- glycan array binding signal (z-score) [41]: -0.215
- glycan array binding signal (z-score) [42]: 0.002
- glycan array binding signal (z-score) [43]: 3.55
- glycan array binding signal (z-score) [44]: -0.165
- glycan array binding signal (z-score) [45]: -0.107
- glycan array binding signal (z-score) [46]: -0.222
- glycan array binding signal (z-score) [47]: -0.177
- glycan array binding signal (z-score) [48]: -0.213
